# Screens: PubChem BioAssay, National Center for Advancing Translational Sciences (NCATS)
# PNC assembly inh: High Content Assay for Compounds that inhibit the Assembly of the Perinucleolar Compartment; PC3M PTB-GFP, PNC prevalence imaging, 16 h; stronger effect = lower value; activity change (PNC), negative = inhibition, % at 10 µM; 140,000 tested, 3.1% active;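 active = readout at or below -70, meaning at least 70% loss of cells showing the perinucleolar compartment, a nuclear body marking cancer cells; inconclusive = readout between -30 and a set limit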;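 note: plate controls were DMSO wells for no effect and camptothecin positive control wells for full effect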
#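 Compounds are pinned in duplicate onto adhered PC3M cells stably expressing GFP-tagged PTB and incubated 16 h at 37 C. Cells are then fixed, nuclei stained with Hoechst, and PNC-positive cells counted.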
# ALDH1A1 block: qHTS Assay for Inhibitors of Aldehyde Dehydrogenase 1 (ALDH1A1); Purified ALDH1A1, NADH fluorescence, propionaldehyde substrate; Potency, µM (highest dose often 75.3 µM), without a hit: at the top dose activity, negative = inhibition, most hits filed as inhibitors; 220,000 tested, 7.3% active;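 note: potency is the fitted concentration of half-maximal effect; plate controls were no enzyme wells and a reference inhibitor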
# IMPase cell inh: qHTS Assay for Identifying the Cell-Membrane Permeable IMPase Inhibitors | Inositol monophosphatase 1 (Rattus norvegicus), P97697 | CHO-M1 cells, IP1 accumulation, HTRF TR-FRET ratio | inhibition (IP1 accumulation), % at 46.1 µM | 120,000 tested, under 10 active | AID 901, 2007; active = well fitted curve in the direction sought with a large enough effect in the signal ratio, not every such curve was filed as active; inconclusive = small, poorly fitted or top-dose-only effect, or a change in a side signal; inactive = no such curve, though single readings can be large or run the other way; the % refers to the signal ratio;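 note: cells stimulated with carbachol in lithium chloride buffer; plate controls were DMSO basal wells for no effect and reference inhibitor wells for full effect; higher means more IMPase inhibition seen as more IP1 and lower FRET ratio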
#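 Measured: the HTRF emission ratio (665/620 nm) plus the 620 nm donor channel, each fitted to the Hill equation to give AC50. Cells were CHO-M1 given compounds up to 46 uM and a 30 min carbachol stimulation at 37C.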
# HPGD inh: qHTS Assay for Inhibitors of HPGD (15-Hydroxyprostaglandin Dehydrogenase); 15-hydroxyprostaglandin dehydrogenase [NAD(+)] (Homo sapiens), P15428; purified HPGD, NADH fluorescence kinetic, PGE2 substrate; Potency, µM, for the others: at the highest dose activity change, negative = inhibition, usual class: inhibitors; 150,000 tested, 4.3% active; AID 894, 2007; note: potency is the fitted concentration of half-maximal effect
#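 20 nM HPGD preincubated 15 min at room temperature with compound in 50 mM Tris-HCl pH 8, 0.01% Tween 20. Started with 1 mM NAD+ and 30 uM prostaglandin E2; NADH fluorescence (360/450 nm) read 5 times over 30-s intervals, last minus first.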
# IMPase Li cell: qHTS Assay for Identifying the Cell-Membrane Permeable IMPase Inhibitors: Potentiation with Lithium; Potency, µM (highest dose often 59.4 µM), inactives show at the highest dose activity, negative = IMPase inhibition, actives largely listed as inhibitors; 210,000 tested, 0.35% active; AID 1457, 2008; CHO-M1 cells, IP1 TR-FRET (IP-One), carbachol + lithium; active = well fitted curve in the direction sought with a large enough effect; inconclusive = small, poorly fitted or top-dose-only effect, or another doubt; inactive = no such curve, though single readings can be large; an effect the other way counts as inactive or inconclusive;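 note: IP1 builds up when IMPase is blocked and the TR-FRET signal falls; potency is the fitted concentration of half-maximal effect; plate controls were basal vehicle for no effect and high inhibitor control for full effect; nearly all actives have a fitted effect of over 50% in size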
#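 CHO cells stably expressing M1 receptor (2000/well) were cultured 16–30 h, then exposed to compounds with a small lithium addition for 30 min at 37C. IP1 was measured by TR-FRET competition; AC50 from Hill fits.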
# NPSR antagonist: qHTS Assay for Antagonists of the Neuropeptide S Receptor: cAMP Signal Transduction. Q6W5P4. CHO-NPSR cells, cAMP TR-FRET, antagonist mode. Potency, µM (series often up to 38.3 µM), for the others: at the top dose activity change, negative = inhibition, usual class: inhibitors. 220,000 tested, 1% active. AID 1461, 2008; active = well fitted curve in the direction sought with a large enough effect; inconclusive = small, poorly fitted or top-dose-only effect, or another doubt; inactive = no such curve, though single readings can be large; an effect the other way counts as inactive or inconclusive; note: potency is the fitted concentration of half-maximal effect; nearly all actives have a fitted effect of over 50% in size
# Target sequence (Q6W5P4 whole entry, looked up): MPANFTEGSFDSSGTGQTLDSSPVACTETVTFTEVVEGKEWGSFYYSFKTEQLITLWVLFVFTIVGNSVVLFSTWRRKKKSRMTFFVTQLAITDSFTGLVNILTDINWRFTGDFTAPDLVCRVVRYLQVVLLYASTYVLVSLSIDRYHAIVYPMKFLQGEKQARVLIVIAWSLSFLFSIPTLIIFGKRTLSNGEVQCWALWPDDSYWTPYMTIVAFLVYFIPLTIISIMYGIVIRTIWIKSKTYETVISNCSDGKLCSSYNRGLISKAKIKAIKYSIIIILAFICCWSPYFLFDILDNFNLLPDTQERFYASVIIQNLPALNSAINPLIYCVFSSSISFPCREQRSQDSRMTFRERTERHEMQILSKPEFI
# * hit, by the source's call; u = inconclusive; x = no result shown; [ ] = remark or other dose. Hits are enriched below; roughly 11% of the tested compounds scored in any of these assays. Unless noted, calls come from the whole dose curve; as a rule, active = well fitted inhibition curve with a large enough effect (not every such curve was filed as active); inconclusive = small, poorly fitted or top-dose-only effect, or another doubt; inactive = no such curve, though single readings can be large or run the other way. Unless noted, % is set by controls: 0 for no effect and ±100 for the full control effect.
SMILES,PNC assembly inh,ALDH1A1 block,IMPase cell inh,HPGD inh,IMPase Li cell,NPSR antagonist
C/C(CC(=O)N(C(C)C)C(C)C)=N\NC(=O)COc1ccc(Br)cc1Br,-109*,11%,x,-24%,21%,6%
CCOC(=O)N1CCN(C(=O)c2cccc(NC(=O)c3ccco3)c2)CC1,0,4%,1,-2%,12%[38.3 µM],0%[46.1 µM]
COc1cccc(C(=O)Oc2c(CN3CCOCC3)cc(Cl)c3cccnc23)c1,7,8%,11,-5%,39%[38.3 µM],10µM*
Cc1cc(C)cc(N2C(=O)CC(Sc3nnnn3-c3ccccc3)C2=O)c1 (configuration not stated),36,14µM*,-5,u,-9%[38.3 µM],u
Cc1ccc2nc3c(cc(C#N)c(=O)n3CCN3CCOCC3)c(=O)n2c1,-122*,u,17,x,x,1%[46.1 µM]
N#CC(C#N)=C1C=C2C=C(N3CCOCC3)CCC2CC1 (configuration not stated),x,3%,x,x,38%,-51%
Cc1cc(C)n(C(=O)CNC(=O)COc2ccccc2)n1,-9,11%,-6,32µM*,4%[38.3 µM],3%[46.1 µM]
CCN(CC)CC(=O)Nc1ccc(C)cc1Br,12,13µM*,3,16µM*,25%[38.3 µM],-4%[46.1 µM]
COc1ccc(CC(=O)NNC(=S)Nc2ccc(Br)cc2)cc1,11,18µM*,-3,-19%,11%[38.3 µM],-15%[46.1 µM]
CCCNC(=S)Nc1ccc(S(N)(=O)=O)cc1,x,10%,x,x,x,-2%
N#Cc1c(-c2ccccc2F)cc(-c2cccnc2)nc1N,-96*,u,x,u,-1%,-10%
CCCN1C(=O)C(O)(C2COC(C)(C)CC2=O)c2ccccc21 (configuration not stated),x,0.35µM*,x,x,8%,8%
CC(C)c1cc(C(=O)Nc2sc3c(c2C#N)CCC3)no1,7,18µM*,8,u,8%[38.3 µM],0%[46.1 µM]
CCn1c(O)c(C=Nc2ccccc2)n(-c2ccccc2)c1=S,16,u,-9,-21%,42%[38.3 µM],3%[46.1 µM]
CCC(C)[C@H](N)c1nnc(SCC(=O)Nc2cccc(Cl)c2)o1 (some centres not stated),7,-2%,-1,2%,1%[38.3 µM],-2%[46.1 µM]
CCCCn1c(-c2csc3c2CCC(C)C3)n[nH]c1=S (configuration not stated),-19,16µM*,8,14µM*,17%[38.3 µM],u
CC1CCC(C(C)C)C(OC(=O)CSc2nc(N)cc(=O)[nH]2)C1 (configuration not stated),60,4.5µM*,-19,-10%,-8%[38.3 µM],-11%[46.1 µM]
Cc1ccccc1-c1nc(CN2CCCC(C(=O)NCCCN3CCOCC3)C2)c(C)o1 (configuration not stated),-19,9%,7,-7%,21%[38.3 µM],5%[46.1 µM]
O=c1cc(/N=C/c2coc3c(ccc4ccccc43)c2=O)[nH]c(=S)[nH]1,39,u,x,2.2µM*,2%,-2%
Cc1ccc(O)c(-c2cc(C(=O)NCc3ccc4c(c3)OCO4)[nH]n2)c1,20,u,x,3.2µM*,-2%,-14%
COc1cccc2cc(C(=O)Nc3ccc(F)cc3)c(=Nc3ccc(C(=O)O)cc3)oc12,x,4%,x,x,1%,-20%
O=C(CCNc1cccc(F)c1)c1cc2ccccc2o1,x,0.025µM*,x,x,-4%,-6%
CCOc1ncccc1C(=O)OCC(=O)c1ccc(Cl)s1,-12,u,-6,20µM*,4%[38.3 µM],0%[46.1 µM]
N#C/C(=C\c1ccc(-c2cccc([N+](=O)[O-])c2)o1)c1nnc(N2CCOCC2)n1-c1ccccc1,x,7.9µM*,x,x,18%,-26%
O=c1cc(CCl)nc2sc3ccccc3n12,x,4%,x,x,1%,-8%
COc1cc(/C=N/NC(N)=O)cc(Br)c1OCc1ccc(C)cc1,u,-11%,14,-9%,44%[38.3 µM],-18%[46.1 µM]
